Compound activity from PubChem BioAssay.
Sampled rows, rich in hits. Any-hit rate of the full collection: about 2%.
BJeLR viability: BJeLR cell viability loss. BJeLR (HRASV12) viability, CellTiter-Glo ATP luminescence, 48 h. inhibition, % (no concentration beside the values). 300,000 compounds, 0.17% hits; in the data active = inhibition above about 50%
Yp Topo-I inh: blocks Yersinia pestis topoisomerase I activity | activity, % at 10 µM | 360,000 compounds, 0.064% hits | Y. pestis Topo-I cleavage product accumulation, plate reader; in the data active = activity above about 50%, passing the limit was not always enough
PfHsp40 yeast: rescue of PfHsp40-mediated yeast toxicity | S. cerevisiae expressing PfHsp40, growth rescue, ATP luminescence | growth rescue, % at 12.5 µM | 340,000 compounds, 0.68% hits | AID 504582; in the data active = growth rescue above about 28%, passing the limit was not always enough;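 also: yeast W303a lacking pdr1 and pdr3 grown in galactose medium; growth measured after three days at 30 °C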
PrPC TRFRET: cell surface PrPC inhibition, primary TR-FRET screen; AID 720596; inhibition, % at 13.8 µM; 370,000 compounds, 0.43% hits; P04156; TR-FRET read-out; in the data active = inhibition above about 24%; also: 0% = median of the test wells and 100% = reference compound wells
PrP 5UTR inh: inhibition of PrP 5' UTR reporter expression; inhibition, % (concentration not given with the values); AID 488862; 340,000 compounds, 0.35% hits; cell-based PrP 5' UTR mRNA reporter, plate reader; in the data active = inhibition above about 52%; also: 0 = median of the neutral control wells
CCHFV vOTU inh: CCHFV vOTU protease inhibition | Pep-AMC fluorescence | inhibition, % at 11.5 µM | 370,000 compounds, 0.55% hits | AID 651958; in the data active = inhibition above about 30%; also: 0% = vehicle wells with enzyme and 100% = no enzyme wells
An asterisk follows results filed as active; x = no result shown.

SMILES | BJeLR viability | Yp Topo-I inh | PfHsp40 yeast | PrPC TRFRET | PrP 5UTR inh | CCHFV vOTU inh
CC1CCN(S(=O)(=O)c2ccc(C(=O)Nc3nnc(C4CC4)o3)cc2)CC1 | -1 | -3 | 58* | 2 | -8 | 0
Cc1nnc(Sc2cc(NCCO)c([N+](=O)[O-])c3nonc23)s1 | 33 | -8 | 0 | -33 | -15 | 29
Cc1cc(Nc2ccccc2)nn1C(=O)c1ccccc1 | 1 | -4 | 239* | -6 | -19 | -1
COc1ccc(C2CC(=O)C(c3ccccc3OC)=CN2Cc2ccccc2)cc1 (stereo not drawn) | x | x | x | -4 | x | 8
CC(C)(O)c1ccc2c(c1)CCC1C(C)(C(=O)O)CCCC21C (stereo not drawn) | 3 | 15 | 0 | -3 | -11 | -5
COc1ccc(N(C(=O)c2ccncc2)S(=O)(=O)c2ccccc2)cc1 | 1 | 6 | 340* | -3 | -13 | -5
CC(C)(C)n1nc(Cc2cccc3ccccc23)c2c(N)ncnc21 | 9 | 21 | 552* | 19 | 5 | -3
CN1CC=C(c2ccc(C(F)(F)F)cc2)N(c2ccc(Br)cc2)C1=O | x | x | x | 10 | x | 4
CCOC(=O)[C@]12CCCCC/C=C\1N(CCc1ccc(Cl)cc1)C(=O)[C@H]2CC(=O)NCc1cccc(C(F)(F)F)c1 | x | x | x | -4 | x | 26
CCOC(=O)c1sc(-c2ccc(Cl)cc2Cl)nc1O | 7 | 2 | 60* | -10 | -15 | -6
CCCn1c(N2CCC(Cc3ccccc3)CC2)nc2c1c(=O)[nH]c(=O)n2C | 4 | 52* | 7 | 9 | -9 | 3
CCOC(=O)C1=CCC(c2ccccc2)N(S(C)(=O)=O)C1 (stereo not drawn) | x | x | x | 6 | x | 10
COC(=O)[C@@H](Cc1ccccc1)N[C@H](/C=C/c1ccccc1)[C@@H](O)Cc1ccccc1 | x | x | x | 7 | x | 0
Cc1ccc(NC(=O)[C@H](Cc2c[nH]c3ccccc23)NC(=O)[C@@H]2Cc3ccccc3CN2)c(C)c1 | 65* | 2 | 2 | -5 | -38 | 3
O=C(NCC1(c2ccccc2)CCCC1)C1(c2ccccc2)CCCC1 | 10 | 68* | 3 | 8 | -28 | 11
O=C1C2C3C=CC(CC3)C2C(=O)N1c1ccccc1 (stereo not drawn) | 8 | 7 | -2 | -4 | -16 | 2
O=C(NCc1ccccc1)N1CCN(Cc2nc3ccccc3c(=O)[nH]2)CC1 | x | x | x | 3 | x | -5
CC(C)C[C@H]1COc2cc(N3CCOCC3)ccc2S(=O)(=O)N1 | x | x | x | 4 | x | 14
Cn1c(/C=C/c2ccc([N+](=O)[O-])o2)nc2ccccc2c1=O | 82* | -4 | 0 | x | -32 | x
Oc1c(C(Nc2cccc(C(F)(F)F)c2)c2ccncc2)ccc2cccnc12 (stereo not drawn) | 3 | 2 | 381* | 10 | -9 | -5
COc1ccccc1CCn1cnc(-c2ccc(F)cc2F)c1CC(C)C | x | x | x | 15 | x | 29
COc1cc(C(=O)/C=C/c2cccnc2)c([N+](=O)[O-])cc1OC | 55* | 6 | 2 | -14 | -36 | 11
CC(NC(=O)COC(=O)C1CCN(c2ccc(C(F)(F)F)cn2)CC1)c1ccccc1 (stereo not drawn) | x | 20 | x | -4 | x | 18
COc1ccc2[nH]c(C)c(C(=O)CN3CCN(C/C=C/c4ccccc4)CC3)c2c1 | 0 | 0 | -1 | -14 | -4 | 31*
COc1ccc(CNc2nc(-c3ccccc3)nc3ccccc23)cc1OC | -3 | 1 | 2 | 6 | -17 | 32*
SMILES | BJeLR viability | Yp Topo-I inh | PfHsp40 yeast | PrPC TRFRET | PrP 5UTR inh | CCHFV vOTU inh
CC(C)(C)c1cc(-c2nc(N)nc(N)n2)c(O)c(C(C)(C)C)c1 | x | -3 | 225* | 0 | -11 | 4
CCS(=O)(=O)N1Cc2ccccc2CC1C(=O)NC(C)C12CC3CC(CC(C3)C1)C2 (stereo not drawn) | -2 | 28 | 7 | 31* | -27 | 9
CCc1ccc(CCNC(=O)OC2CC3CC2[C@H]2CCCCN2[C@H]3Cc2ccccc2)cc1 (stereo partly drawn) | x | x | x | -6 | x | 7
O=C(COC(=O)c1ccc(Cl)nc1)Nc1cc(S(=O)(=O)N2CCCCC2)ccc1Cl | -1 | 17 | 173* | 7 | -1 | -1
C[C@H]1[C@@H](OC(=O)Nc2cccc(C(F)(F)F)c2)CC[C@@]23CCCN2C(=O)CCC[C@@H]13 | x | x | x | -1 | x | x
O=C(Nc1cc(S(=O)(=O)N2CCOCC2)ccc1Cl)C(=O)c1c(-c2ccccc2)cc2ccccn12 | 1 | 22 | 66* | 4 | -16 | 3
O=C(C=Cc1ccco1)c1cc(Cl)ccc1O | x | -12 | -1 | 4 | -15 | -7
CC(C)[C@]12O[C@H]1[C@@H]1O[C@]13[C@]1(O[C@H]1C[C@H]1C4=C(CC[C@@]13C)C(=O)OC4)[C@@H]2O | 68* | x | x | x | x | x
Cc1cc(C(=O)NNC(=O)c2ccc(Cl)cc2)c2ccccc2n1 | x | 2 | 65* | 3 | -19 | -1
Cc1ccc(NC(=O)C2CCN(c3nnc(-n4cccc4)s3)CC2)c(C)c1 | x | x | x | -1 | x | 2
C=CCc1cccc(/C=N/NC(=O)CCCNc2ccc(C)cc2)c1O | 4 | -3 | 93* | 0 | -16 | 18
O=C(Nc1ccncc1)Nc1cccc(C(F)(F)F)c1 | 6 | 2 | -1 | 4 | 0 | 21
CCNC(=O)CN(c1ccc(Oc2ccccc2)cc1)S(=O)(=O)c1ccccc1 | 5 | 44 | 60* | 4 | 0 | -2
O=C(O)c1ccn2c(C(=O)c3ccc(Cl)cc3)c(-c3ccccc3)cc2c1 | -2 | 4 | 72* | -1 | 2 | 12
Cc1ccc2[nH]c3c(N4CCN(Cc5ccc6c(c5)OCO6)CC4)ncnc3c2c1 | x | x | x | 6 | x | -18
C=C1C(=O)O[C@@H]2C[C@@H](C)[C@@H]3C4OC4C(=O)[C@@]3(C)[C@@H](O)[C@H]12 (stereo partly drawn) | 37 | -13 | 3 | 36* | -58 | 10
CCN1C(=O)N[C@@H](c2ccccc2)[C@@H](C(=O)OC)[C@H]1C | -1 | 7 | 33* | 2 | -25 | -11
Nc1[nH]n(-c2ccccc2)c(=O)c1N=Nc1ccc(F)cc1 | x | x | x | 16 | x | 2
O=C(COc1ccccc1)Nc1ccncc1 | 4 | -8 | 44* | 3 | -15 | 6
O=C(Nc1ccccc1)c1ccc(Br)c(S(=O)(=O)Nc2ccccn2)c1 | 0 | -3 | 48* | 9 | -16 | 4
Clc1ccc(OCCn2cnc3ccccc32)c(Cl)c1 | 7 | 32 | 28* | -5 | -51 | 7
COc1ccc2c3c([nH]c2c1)[C@]1(NCC3)C(=O)N(C)c2ccc(Cl)cc21 | x | x | x | 11 | x | 1
O=C(CN1/C(=C(/O)c2ccccc2)C(=O)c2ccccc2S1(=O)=O)c1ccccc1 | 5 | 2 | 80* | -7 | -19 | -1
